An excerpt weighted towards active compounds, which were near 19% of everything screened.
IL-1B inflam inh: inhibitors of inflammasome signaling (IL-1 beta secretion); THP-1 LPS/ATP IL-1B secretion, AlphaLISA, 16 h; stronger effect = lower value; activity change, % at 57.5 µM; 360,000 tested, 4.7% active; in the data active means activity change below about -50%; inconclusive means mostly about -30% to -49%
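Secreted IL-1B measured by AlphaLISA bead assay after 16 h compound exposure of THP-1 cells; compounds (final up to 57.5 uM) added 1 h before LPS (250 ng/mL) and ATP (1.25 mM) stimulation; lower signal means less secretion.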
HT1080NT lethal: kills 2HG-producing HT-1080-NT fibrosarcoma cells | HT-1080-NT fibrosarcoma viability, CellTiter-Glo ATP luminescence, 48 h | Potency, µM (doses to about 46.1 µM), most hits filed as cytotoxic | 360,000 tested, 1.6% active | AID 686970;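 further: NT is the 2HG producing partner of a matched IDH1 knockdown line; nearly all actives have a fitted effect of over 55% in size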
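A 48-hour cytotoxicity screen used HT-1080-NT cells plated 2 hours before compound delivery. ATP-based CellTiter-Glo luminescence measured viability, normalized to DMSO and no-cell controls.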
DT40 TDP1 no CPT: qHTS for Inhibitors of human tyrosyl-DNA phosphodiesterase 1 (TDP1): qHTS in cells in absence of CPT; Potency, µM (series often up to 46.2 µM), most hits filed as inhibitors; 420,000 tested, 15% active; AID 686978, 2013; DT40 Tdp1-/- hTDP1 cells, no CPT, ATP luminescence, 48 h; further: nearly all actives have a fitted effect of over 55% in size
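Chicken DT40 Tdp1-/- cells stably complemented with human TDP1 were seeded at 400 cells/well with DMSO in place of 20 nM camptothecin. After compound pinning, cells grew at least 48 hr at 37 °C; viability read by CellTiter-Glo luminescence.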
HT1080 IDH1KD tx: HT-1080 IDH1 knockdown cell toxicity (counter line). HT-1080 IDH1 knockdown viability, ATP luminescence, 48 h. Potency, µM (doses to about 46.1 µM), hits mostly cytotoxic. 360,000 tested, 2% active
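Using the IDH1-knockdown HT-1080 line run in the same batch and compound series as the NT line, viability after 48 h at 37 °C was determined by CellTiter-Glo luminescence and expressed as % activity.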
DT40 TDP1 CPT: growth inhibition of DT40 Tdp1-/-;hTDP1 cells with camptothecin (screen for TDP1 inhibitors) | 420,000 tested, 12% active | Potency, µM (doses to about 46.2 µM), usual class: inhibitors | chicken DT40 Tdp1-/-;hTDP1 cells + 20 nM CPT, ATP luminescence, 48 h; further: nearly all actives have a fitted effect of over 55% in size
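Chicken DT40 Tdp1-/- cells complemented with human TDP1, 400 cells/well, exposed to compounds plus 20 nM camptothecin for at least 48 h at 37 C; viability read as ATP content by CellTiter-Glo luminescence.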
Each line names hits and unclear results; the compound was inactive in the other large screens. Unless noted, the call rests on the fitted dose curve; in most records, active means well fitted curve in the direction sought with a large enough effect; inconclusive means small, poorly fitted or top-dose-only effect, or another doubt; inactive means no such curve, though single readings can be large; an effect the other way counts as inactive or inconclusive.

C/C=C(\C)C(=O)NCCN1C2=NC[C@H](C)N2C[C@@H]1Cc1ccc(OC)cc1	none
Cc1cccc(NC(=O)CCC(=O)N2CCOCC2)n1	none
CCCN(Cc1cc2cccc(C)c2[nH]c1=O)C(=O)c1cccc(OC)c1	DT40 TDP1 no CPT 16.4µM, DT40 TDP1 CPT inconclusive
CC1C(=O)N(Cc2cn(CCC3OCCO3)nn2)CCS(=O)(=O)N1Cc1ccc(-c2cccc(N(C)C)c2)cc1 (stereo not drawn)	DT40 TDP1 no CPT 16.4µM, DT40 TDP1 CPT 9.2µM
CN(C1CCS(=O)(=O)C1)S(=O)C12CC3CC(CC(C3)C1)C2 (stereo not drawn)	none
O=C(Nc1ccc(S(=O)(=O)NC2=NCCCCC2)cc1)c1cccs1	DT40 TDP1 no CPT inconclusive
Cc1nnc(C)c2c(C)n(C(c3ccccc3)c3ccccc3)c(C)c12	IL-1B inflam inh inconclusive, DT40 TDP1 no CPT inconclusive, HT1080 IDH1KD tx inconclusive, DT40 TDP1 CPT inconclusive
C[C@@H]1CCCCO[C@H](CN(C)Cc2ccc(Cl)c(Cl)c2)[C@H](C)CN([C@@H](C)CO)C(=O)c2cc(NC(=O)Nc3ccc(F)cc3)ccc2O1	IL-1B inflam inh inconclusive, DT40 TDP1 no CPT 5.8µM, HT1080 IDH1KD tx inconclusive, DT40 TDP1 CPT 9.2µM
CCC(=O)N1CCc2cc(OC)c(OC)cc2C1COc1ccccc1OC (stereo not drawn)	DT40 TDP1 no CPT inconclusive, DT40 TDP1 CPT inconclusive
COc1cc(C=CC(=O)c2cc(OC)c(OC)c(OC)c2)cc(OC)c1OC	HT1080NT lethal inconclusive, DT40 TDP1 no CPT 5.8µM, HT1080 IDH1KD tx 23µM, DT40 TDP1 CPT 5.8µM
O=C(CC1C(=O)NCCN1Cc1ccc(-c2ccccc2)cc1)NCc1ccccc1 (stereo not drawn)	IL-1B inflam inh -56.9, DT40 TDP1 no CPT inconclusive, DT40 TDP1 CPT inconclusive
CCOC(=O)[C@]12CCCC=C1N(Cc1cccc3ccccc13)C(=O)[C@H](CC(=O)NCc1ccccc1)C2	HT1080NT lethal inconclusive, DT40 TDP1 no CPT 23.1µM, HT1080 IDH1KD tx inconclusive, DT40 TDP1 CPT inconclusive
O=C(Nc1ccc(Br)cc1F)c1ccc2nc(CCc3ccccc3)oc2c1	DT40 TDP1 no CPT 11.6µM, DT40 TDP1 CPT 7.31µM (no result: IL-1B inflam inh, HT1080NT lethal, HT1080 IDH1KD tx)
COc1ccc(C(=O)Oc2cccc(Nc3ncnc4ccccc34)c2)cc1OC	DT40 TDP1 no CPT 18µM, DT40 TDP1 CPT inconclusive
O=C(NC(=S)NC1CCCCC1)c1ccccc1	DT40 TDP1 no CPT inconclusive
COCCn1c(CN2CCN(c3ccc(OC)cc3)CC2)nc2c1c(=O)n(C)c(=O)n2C	DT40 TDP1 no CPT inconclusive, DT40 TDP1 CPT inconclusive
COc1cc(-c2nc(-c3cccc(C)c3)no2)cc(OC)c1OC	DT40 TDP1 no CPT 23µM, DT40 TDP1 CPT 18µM
CCc1nnc(NC(=O)CS(=O)(=O)Cc2ccccc2)s1	none
Brc1ccc(-c2csc(-c3c[nH]c4ccccc34)n2)cc1	HT1080NT lethal inconclusive, DT40 TDP1 no CPT inconclusive, HT1080 IDH1KD tx inconclusive, DT40 TDP1 CPT inconclusive
CSCCC(N=C(NS(=O)(=O)c1ccccc1)c1ccccc1)C(=O)O (stereo not drawn)	none
COc1ccc(OC)c(NC(=O)c2c(NCc3cccs3)sc3c2CCCCC3)c1	DT40 TDP1 no CPT inconclusive, DT40 TDP1 CPT 23.1µM (no result: IL-1B inflam inh, HT1080NT lethal, HT1080 IDH1KD tx)
CC(C)C[C@@H](CN1CCC[C@H]1CN1C(=O)C(=O)NC[C@@H]1Cc1ccccc1)N1C[C@H](Cc2ccc(O)cc2)N(CC2CCCCCC2)C(=O)C1=O	IL-1B inflam inh -76, HT1080NT lethal 23µM, DT40 TDP1 no CPT 23µM, HT1080 IDH1KD tx 18µM, DT40 TDP1 CPT 23µM
CCOC(=O)c1c(C)[nH]c(C(=O)COC(=O)CCNS(=O)(=O)c2ccc(NC(C)=O)cc2)c1C	none
CCOc1cccc(CN2CCCC(N3CCN(c4cccc(Cl)c4)CC3)C2)c1O (stereo not drawn)	IL-1B inflam inh -72, DT40 TDP1 no CPT inconclusive
CCCc1n[nH]c(=O)c2c1nnn2Cc1ccccc1	none
